Experimental data as given in PubChem BioAssay (NCATS).
Results filed as inconclusive are left out. Calls of active or inactive are those of the source. The call rests on the fitted dose curve; in most records, active means well fitted inhibition curve with a large enough effect; inconclusive means small, poorly fitted or top-dose-only effect; inactive means no such curve, though single readings can be large or run the other way.

The compounds below were run against Cytochrome P450 2C9 (Homo sapiens) (UniProt P11712) (assay: qHTS Assay for Inhibitors and Substrates of Cytochrome P450 2C9 (AID 883; further: nearly all actives have a fitted effect of over 60% in size)). Settings: recombinant CYP2C9, luciferin-H luminescence, 60 min; series mostly up to 57.1 µM.
Sequence of Cytochrome P450 2C9 (Homo sapiens) (P11712 whole entry, looked up): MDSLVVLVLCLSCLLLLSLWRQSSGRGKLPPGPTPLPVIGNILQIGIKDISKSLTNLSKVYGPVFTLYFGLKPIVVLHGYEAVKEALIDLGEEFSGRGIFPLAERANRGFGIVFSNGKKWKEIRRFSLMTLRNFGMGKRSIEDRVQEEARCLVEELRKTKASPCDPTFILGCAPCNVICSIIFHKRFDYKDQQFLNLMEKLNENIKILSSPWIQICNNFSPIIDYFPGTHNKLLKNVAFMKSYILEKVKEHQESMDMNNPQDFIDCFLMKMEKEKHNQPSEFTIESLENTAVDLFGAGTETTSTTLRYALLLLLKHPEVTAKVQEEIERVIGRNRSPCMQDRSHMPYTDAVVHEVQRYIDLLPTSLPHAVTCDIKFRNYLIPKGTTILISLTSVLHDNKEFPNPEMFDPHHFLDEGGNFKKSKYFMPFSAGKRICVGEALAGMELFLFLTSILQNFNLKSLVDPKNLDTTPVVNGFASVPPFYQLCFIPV
Outline: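 A luminogenic readout tracked human CYP2C9 (10nM) converting deoxyluciferin (100uM, at KM) in 25mM KPO4 during 60 min at 37C with regenerated NADPH. Values normalized to 57uM sulphaphenazole as complete inhibition.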
Potency means the concentration at half of the fitted maximal effect.

Potency, active:
COC(=O)[C@@]1(Cc2ccc(F)cc2)[C@H]2c3cc(C(=O)N4CCCC4)n(Cc4cccc5ccccc45)c3C[C@H]2CN1C(=O)c1ccccc1 1.58 µM
COC(=O)[C@@]1(Cc2ccccc2)[C@H]2c3cc(C(=O)N4CCCC4)n(Cc4ccc(OC)c(OC)c4)c3C[C@H]2CN1C(=O)c1ccccc1 1.26 µM
COC(=O)[C@@]1(Cc2ccc(F)cc2)[C@H]2c3cc(C(=O)N4CCCC4)n(Cc4ccc(OC(F)(F)F)cc4)c3C[C@H]2CN1C(=O)c1ccccc1 6.31 µM
C[C@@H](C(=O)Nc1ccc2ccccc2c1)[C@H]1C[C@]1(C)[C@H](NC(=O)OCc1ccccc1)c1ccccc1 1.58 µM
COC(=O)[C@@]1(Cc2ccc(F)cc2)[C@H]2c3cc(C(=O)N4CCCC4)n(Cc4ccccc4)c3C[C@H]2CN1C(=O)c1ccccc1 3.98 µM
CCCc1cc2c(n1Cc1cc(F)cc(F)c1)C(C)C1CN(C(=O)c3ccccc3)C(C)(C(=O)OC)C21 (stereo not drawn) 6.31 µM
COC(=O)[C@@H]1C[C@H]1[C@@H](NC(=O)Oc1ccc(F)cc1)c1ccccc1 3.98 µM
COC(=O)[C@@H]1C[C@H]1[C@@H](NC(=O)OCc1ccccc1)c1ccccc1 20 µM
